# High-throughput results deposited in PubChem by National Center for Advancing Translational Sciences (NCATS).
# Compounds with a hit are over-represented: about 18% of the library has one in this group of screens.
# Gal4-VP16 FLuc = VP16 counterscreen qHTS for inhibitors of ROR gamma transcriptional activity | Drosophila S2 Gal4-VP16 UAS-luciferase, luminescence, 20 h | Potency, µM (doses to about 53.6 µM), most hits filed as inhibitors | 310,000 tested, 3.5% active;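 note: Gal4-VP16 expression switched on by copper sulfate through the metallothionein promoter; nearly all actives have a fitted effect of over 50% in size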
# LDHA block = qHTS assay for inhibitors of human lactate dehydrogenase; 480,000 tested, 0.15% active; L-lactate dehydrogenase A chain (Homo sapiens), P00338; AID 1347041, 2019; activity change, % (values are at about 110 or 230 µM); purified LDHA, NADH/diaphorase-resazurin fluorescence; stronger effect = lower value; in the data active = activity change below about -30%; inconclusive = mostly about -25% to -30%
#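 LDH5 2 nM; NADH 0.06 mM, pyruvate 0.2 mM; 200 mM Tris pH 7.4, EDTA, Tween-20; 5 min RT. Detection: diaphorase 0.133 mg/mL + resazurin 37 µM, fluorescence ex540/em590 at 0 and 20 min; normalized to enzyme-free and DMSO wells.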
# RORgamma inh = qHTS for inhibitors of ROR gamma transcriptional activity; Nuclear receptor ROR-gamma (Mus musculus), P51450; Drosophila S2 Gal4-RORgamma UAS-luciferase reporter, 20 h; Potency, µM (series often up to 53.6 µM), actives largely listed as inhibitors; 310,000 tested, 5.4% active; AID 2551, 2010; note: nearly all actives have a fitted effect of over 60% in size
# Target sequence (P51450 whole entry, looked up, the tested form may be a part): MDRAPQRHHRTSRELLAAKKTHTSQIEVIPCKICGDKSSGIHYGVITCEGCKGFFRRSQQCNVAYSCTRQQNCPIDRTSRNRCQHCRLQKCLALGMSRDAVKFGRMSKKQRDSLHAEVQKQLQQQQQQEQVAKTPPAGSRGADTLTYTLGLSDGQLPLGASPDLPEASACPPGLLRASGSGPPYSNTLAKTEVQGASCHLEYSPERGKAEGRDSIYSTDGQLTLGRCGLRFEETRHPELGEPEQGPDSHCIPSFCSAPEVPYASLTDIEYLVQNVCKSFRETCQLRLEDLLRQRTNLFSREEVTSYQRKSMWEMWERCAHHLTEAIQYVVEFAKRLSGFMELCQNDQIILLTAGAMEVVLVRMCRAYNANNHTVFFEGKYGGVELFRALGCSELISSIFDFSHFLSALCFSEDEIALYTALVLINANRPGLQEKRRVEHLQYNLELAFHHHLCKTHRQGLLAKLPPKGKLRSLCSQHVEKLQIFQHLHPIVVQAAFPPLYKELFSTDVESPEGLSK
#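 Luciferase reporter read in Schneider cells carrying Gal4-RORγ (mouse) and UAS-Photinus luciferase; cells given compound 1 h before 700 uM copper sulfate induction, then incubated 20 h at ambient temperature.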
# DT40 TDP1 no CPT = qHTS for Inhibitors of human tyrosyl-DNA phosphodiesterase 1 (TDP1): qHTS in cells in absence of CPT; DT40 Tdp1-/- hTDP1 cells, no CPT, ATP luminescence, 48 h; Potency, µM (top dose mostly 46.2 µM), most hits filed as inhibitors; 420,000 tested, 15% active; AID 686978, 2013; note: nearly all actives have a fitted effect of over 55% in size
#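 Camptothecin absent (DMSO only). Human TDP1-complemented DT40 knockout cells, 400 cells/well, 37 °C for minimum 48 hr; ATP measured via CellTiter-Glo, 30 min dark incubation, luminescence.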
# IL1B secr inh = qHTS for Inhibitors of Inflammasome Signaling: IL-1-beta AlphaLISA Primary Screen; activity change, % at 57.5 µM; 360,000 tested, 4.7% active; AID 743279, 2014; THP-1 LPS/ATP IL-1B secretion, AlphaLISA, 16 h; stronger effect = lower value; in the data active = activity change below about -50%; inconclusive = mostly about -30% to -49%
#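 Secreted IL-1B measured by AlphaLISA bead assay after 16 h compound exposure of THP-1 cells; compounds (final up to 57.5 uM) added 1 h before LPS (250 ng/mL) and ATP (1.25 mM) stimulation; lower signal means less secretion.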
# DT40 TDP1 CPT = qHTS for Inhibitors of human tyrosyl-DNA phosphodiesterase 1 (TDP1): qHTS in cells in presence of CPT | chicken DT40 Tdp1-/-;hTDP1 cells + 20 nM CPT, ATP luminescence, 48 h | Potency, µM (titrated, usually from 46.2 µM), actives largely listed as inhibitors | 420,000 tested, 12% active | AID 686979, 2013; note: nearly all actives have a fitted effect of over 55% in size
#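 Chicken DT40 Tdp1-/- cells complemented with human TDP1, 400 cells/well, exposed to compounds plus 20 nM camptothecin for at least 48 h at 37 C; viability read as ATP content by CellTiter-Glo luminescence.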
# A number is an active result; i = inactive; ? = inconclusive; nt = not tested or not shown. Unless noted, calls come from the whole dose curve; as a rule, active = well fitted curve in the direction sought with a large enough effect; inconclusive = small, poorly fitted or top-dose-only effect, or another doubt; inactive = no such curve, though single readings can be large; an effect the other way counts as inactive or inconclusive.
SMILES,Gal4-VP16 FLuc,LDHA block,RORgamma inh,DT40 TDP1 no CPT,IL1B secr inh,DT40 TDP1 CPT
O=C(CSc1nccn1-c1ccccc1)Nc1nc2ccccc2s1,nt,i,nt,?,nt,?
CC(NC(=O)/C=C/c1ccccc1)c1ccccc1 (stereo not drawn),i,i,i,?,i,?
O=C(CN(Cc1ccccc1)S(=O)(=O)c1ccc(F)cc1)NCc1ccncc1,i,i,i,i,i,i
CC1CCN(C(=O)CCCNC(=O)Cn2cnc3sc4c(c3c2=O)CCCC4)CC1,i,i,i,i,i,i
Cc1csc(SCC(=O)c2c(N)n(CC(C)C)c(=O)n(C)c2=O)n1,i,i,i,20.6µM,i,16.4µM
O=C(/C=C/c1ccccc1)/C=C/c1ccccc1,?,i,?,nt,-98,5.2µM
CCOC(=O)CNC(=O)c1cc2cccc(OCC)c2oc1=O,nt,i,nt,nt,nt,nt
CC(/C=N/NC(=O)c1cc(-c2ccc(C)s2)[nH]n1)=C\c1ccccc1,i,i,i,2.6µM,i,8.2µM
COc1cc2nc(CN(C)Cc3nc4ccccc4c(=O)[nH]3)[nH]c(=O)c2cc1OC,3.55µM,i,1.58µM,12.6µM,i,12.6µM
Oc1ccc(C=NN=C2c3ccccc3-c3ccccc32)c(O)c1,nt,i,nt,15µM,-58,?
Cc1ccc(C)c(Nc2ncnc(N)c2[N+](=O)[O-])c1,i,i,i,i,i,i
O=C(c1cccs1)N1CCCc2cc(NS(=O)(=O)c3ccc(F)cc3)ccc21,nt,i,nt,i,nt,21µM
Cc1ccccc1Cc1c(C)nc2nc(SCC(=O)NCCCN3CCCC3)nn2c1C,i,i,i,i,i,i
COc1cc(/C=N/Nc2nc(Nc3ccccc3)nc(N3CCOCC3)n2)ccc1OC(=O)c1ccco1,i,i,i,4.11µM,?,7.31µM
O=C(CN1CCN(S(=O)(=O)Cc2ccccc2)CC1)Nc1cccc(F)c1,nt,i,nt,nt,nt,nt
CCn1c2ccccc2c2cc(NC(=O)c3cccc(OC)c3)ccc21,i,i,?,7.9µM,?,8.9µM
O=S(=O)(c1ccc(F)cc1)c1nc(-c2ccco2)oc1Nc1ccc(F)cc1,i,i,?,?,?,?
CN(C)S(=O)(=O)N1CCN(C(=O)Cc2cccc(F)c2)CC1,nt,i,nt,nt,nt,nt
COc1cc(C(Nc2ccccn2)c2ccc3ccc(C)nc3c2O)cc(OC)c1O (stereo not drawn),13µM,i,7.1µM,3.3µM,-116,3.7µM
CC(=O)/C(=C\Nc1ccc(OCc2ccccc2)cc1)c1ccccc1,i,i,i,29µM,i,18µM
O=C(Cc1ccccc1)NC(Nc1ccccc1)C(Cl)(Cl)Cl (stereo not drawn),i,i,i,i,i,?
Cc1ccc(NC(=O)CS(=O)CC(=O)NC(C)CCc2ccco2)cc1Cl (stereo not drawn),i,i,i,?,i,i
CSc1ncccc1C(=O)Nc1cccc(S(=O)(=O)N2CCCC2)c1,nt,i,nt,?,i,?
Cc1ccc(C)c(-c2ccc(=O)n(Cc3cccc(Br)c3)n2)c1,i,i,i,?,-97.6,i
COc1ccc(C(=O)OCc2cc(=O)n3oc(C)cc3n2)cc1NC(=O)C(C)(C)C,nt,i,nt,nt,nt,nt
C=CCC[C@@H](Cc1ccc(F)cc1)C(=O)OC[C@H](Cc1c[nH]c2ccccc12)NC(=O)[C@@H](CC=C)CC(=O)N[C@H](CO)Cc1ccccc1,nt,i,nt,?,i,?
Cn1c(SCC(=O)Nc2ccc(Br)cn2)nnc1-c1cccs1,nt,i,nt,nt,nt,nt
CCCC1CC(C(=O)NC(C(C)O)C2OC(SC)C(O)C(O)C2O)N(C)C1 (stereo not drawn),nt,i,nt,nt,nt,nt
CC(C)(C)NC(=O)CSc1ncnc2c1nnn2Cc1ccccc1Cl,i,i,?,?,-60,?
CN(CC(=O)Nc1cc(S(=O)(=O)N2CCCC2)ccc1Cl)Cc1ccc2c(c1)OCO2,nt,i,nt,?,?,i
